The results in this text go back to PubChem BioAssay (Tox21).

Several values for one entry are separate records, joined by “and”; a condition that tells them apart may be missing. Equal values may be shown once. Inconclusive results are not listed. A structure can be active in one record and inactive in another. Activity calls are given as the source filed them. Unless noted, calls follow the shape of the dose curve; as a rule, active = well fitted curve in the direction sought with a large enough effect in the repeat runs; inconclusive = weak or mixed curves; inactive = no such curve, though single readings can be large; an effect the other way counts as inactive or inconclusive.

Test [1] is described as follows: qHTS assay to identify small molecule antagonists of the androgen receptor (AR) signaling pathway using the MDA cell line in the presence of 0.5 nM R1881 - cell viability counter screen (AID 1259242). Also: nearly all actives have a fitted effect of over 45% in size. Also: potency is read from the fitted curve at half-maximal effect. Put shortly: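 Cells seeded at 3,000/well and allowed 5 hr at 37C, 0% CO2 before compound transfer and R1881 (0.5 nM final) addition; 16 hr later, live-cell protease fluorescence indicated cytotoxicity.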
On the technique in general: qHTS replaces the single test concentration by a dilution series.

The target in test [2] is Androgen receptor (Homo sapiens) (UniProt P10275). Briefly: qHTS assay to identify small molecule antagonists of the androgen receptor (AR) signaling pathway using the MDA cell line in the presence of 0.5 nM R1881 (AID 1259243). Also: nearly all actives have a fitted effect of over 50% in size. Also: potency is read from the fitted curve at half-maximal effect. The essentials:
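Luminescence from an AR/GR-responsive MMTV-luciferase construct in MDA-kb2 breast carcinoma cells, read 30 min after ONE-Glo, following 16 hr co-treatment with compounds and 0.5 nM R1881.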

Test [3] concerns the target Estrogen receptor (Homo sapiens) (UniProt P03372). The test can be described thus: qHTS assay to identify small molecule antagonists of the estrogen receptor alpha (ER-alpha) signaling pathway using the BG1 cell line in the presence of 0.1 nM 17-beta-estradiol (AID 1259244). Also: nearly all actives have a fitted effect of over 50% in size. Also: potency is read from the fitted curve at half-maximal effect. The essentials:
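Luciferase signal from VM7Luc4E2 ERE-reporter cells, co-dosed with test compound and 0.1 nM final 17beta-estradiol for 22 h, read with ONE-Glo.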

A short description of test [4]: qHTS assay to identify small molecule phospholipidosis (PLD) inducers (AID 1259344; active = well fitted curve in the direction sought with a large enough effect; an effect the other way counts as inactive or inconclusive). The essentials: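 Read-out is LipidTOX Red fluorescence (ex 595/em 615) imaged in HepG2 cells after 24 h compound exposure at 37 C, with Hoechst nuclear counterstain (ex 352/em 461) allowing per-cell normalisation.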
The nature of test [5]: qHTS assay to identify small molecule HDAC inhibitors (AID 1259364).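 Also: wild-type HCT-116 cells with endogenous class I/II HDAC activity; top concentration of the series differs between compounds; nearly all actives have a fitted effect of over 45% in size.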 The essentials: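 HCT-116 wt cells, 1,500/well, overnight attach. Compounds (DMSO) 2 h, 37 °C. HDAC-Glo I/II, 30 min RT. Luminescence.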
A short description of test [6]: qHTS assay to identify small molecule HDAC inhibitors - cell viability counter screen (AID 1259365). Also: nearly all actives have a fitted effect of over 50% in size. Also: potency is read from the fitted curve at half-maximal effect. The essentials:
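Following a 2hr exposure of overnight-plated wild-type HCT-116 cells to DMSO-delivered compounds, CellTiter-Glo was added and luminescence recorded after 30min at room temperature.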

The nature of test [7]: qHTS assay to identify small molecule agonists of the sonic hedgehog signaling (Shh) pathway - cell viability counter screen (AID 1259366). Also: nearly all actives have a fitted effect of over 50% in size. Also: potency is read from the fitted curve at half-maximal effect. The essentials:
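After a 4hr attachment at 37C, NIH/3T3 cells bearing an integrated Gli1-driven luciferase reporter were dosed with compounds. Treatment lasted 24hr, with the final hour including CellTiter-Fluor for a fluorescence viability measurement.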

Test [8] in a line: qHTS assay to identify small molecule antagonists of the sonic hedgehog signaling (Shh) pathway - cell viability counter screen (AID 1259367). Also: nearly all actives have a fitted effect of over 55% in size. Also: potency is read from the fitted curve at half-maximal effect. Put shortly:
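Fluorescence read-out (CellTiter-Fluor, 1 hr at 37C) taken after 23 hr compound treatment of 3T3 Gli1-Luc cells stimulated with conditioned medium. Cells were seeded at 2,000 per well and pre-incubated 4 hr.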

Test [9] can be described thus: qHTS assay to identify small molecule agonists of the sonic hedgehog signaling (Shh) pathway (AID 1259368; calls by dose curve;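 also: NIH/3T3-derived 3T3Gli1-Luc cells carrying a stable Gli1-driven firefly luciferase reporter; series mostly up to about 92 µM; nearly all actives have a fitted effect of over 15% in size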). The essentials:
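Following a 24 hr incubation with DMSO-dissolved compounds at 37 C, 5% CO2, Gli1-Luc NIH/3T3-derived cells received luciferase reagent for 30 min at room temperature prior to luminescence measurement.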

Test [10] is described as follows: qHTS assay to identify small molecule antagonists of the sonic hedgehog signaling (Shh) pathway (AID 1259369; calls by dose curve; also: nearly all actives have a fitted effect of over 45% in size; also: potency is read from the fitted curve at half-maximal effect). Put shortly:
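Read-out is luminescence from a firefly luciferase gene controlled by the Gli1 response element, in 3T3Gli1-Luc cells pre-incubated 4hr then exposed to compounds and conditioned medium for 24hr.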

A short description of test [11]: qHTS assay to identify small molecule agonists of the androgen receptor (AR) signaling pathway in the presence of an antagonist - cell viability counter screen (AID 1259379). Also: nearly all actives have a fitted effect of over 25% in size. Also: potency is read from the fitted curve at half-maximal effect. Put shortly: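 Each compound was tested at 15 concentrations on MDA-kb2 cells in the presence of 3.0uM nilutamide. Viability was measured by CellTiter-Fluor fluorescence after a 16 hr incubation at 37C in a CO2-free atmosphere.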

A short description of test [12]: qHTS assay to identify small molecule agonists of the estrogen receptor beta (ER-beta) signaling pathway - cell viability counter screen (AID 1259380). Also: nearly all actives have a fitted effect of over 30% in size. Also: potency is read from the fitted curve at half-maximal effect. The essentials:
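Compounds dissolved in DMSO were pin-transferred onto ER-beta-UAS-bla HEK293T cells that had settled 6 hr, and exposure ran 16 hr at 37C. Following the reporter read, CellTiter-Glo luminescence after 30 min at room temperature indicated cytotoxicity.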

Test [13] addresses Androgen receptor (Homo sapiens) (UniProt P10275). Briefly: qHTS assay to identify small molecule agonists of the androgen receptor (AR) signaling pathway in the presence of an antagonist (AID 1259381; calls by dose curve; also: nearly all actives have a fitted effect of over 15% in size). Put shortly: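 Plated MDA-kb2 cells (3,000/well) were pre-incubated 5hr, given nilutamide (3.0uM final) or buffer, then dosed with compounds in DMSO at 15 concentrations. Luciferase activity was quantified by luminescence after 16hr at 37C.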

The target in test [14] is Estrogen receptor (Homo sapiens) (UniProt P03372). Briefly: qHTS assay to identify small molecule agonists of the estrogen receptor alpha (ER-alpha) signaling pathway in the presence of an antagonist (AID 1259383; calls by dose curve; also: nearly all actives have a fitted effect of over 15% in size; also: potency is read from the fitted curve at half-maximal effect; as to activation: top concentration of the series differs between compounds). The essentials:
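Luminescent ERE-luciferase reporter, VM7Luc4E2 cells (endogenous ER-alpha); 10.0nM ICI-182,780 final; 15-point compound titration; 22hr at 37C; ONE-Glo, 30min RT.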

Test [15] can be described thus: qHTS assay to identify small molecule agonists or antagonists of the thyroid stimulating hormone receptor (TSHR) signaling pathway - wild type cell line counter screen (AID 1259384; calls by dose curve). The essentials: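 Wild-type Hek293 cells, 800/well, 18 h at 37C, then compound with Ro20-1724 for 30 min RT. cAMP by HTRF (cAMP-d2/anti-cAMP cryptate), 1 h RT, fluorescence read. 15 concentrations, triplicates.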

For test [16], the target named is Thyrotropin receptor (Homo sapiens) (UniProt P16473). Briefly: qHTS assay to identify small molecule antagonists of the thyroid stimulating hormone receptor (TSHR) signaling pathway (AID 1259385; calls by dose curve; also: nearly all actives have a fitted effect of over 20% in size). Put shortly:
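TSHR-HEK293 cells (800/well) plated 18 h, then compounds with Ro20-1724 and TSH at 1.5 ng/mL final, 30 min at room temperature. cAMP quantified by HTRF (cAMP-d2/anti-cAMP-cryptate, 1 h); 15 concentrations in triplicate.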

Test [17] in a line: qHTS assay to identify small molecule agonists of the estrogen receptor alpha (ER-alpha) signaling pathway in the presence of an antagonist - cell viability counter screen (AID 1259386).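 Also: cells exposed to compounds for 22 h at 37 °C before the viability read; nearly all actives have a fitted effect of over 30% in size.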 Also: potency is read from the fitted curve at half-maximal effect. Put shortly: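 Using estrogen-depleted VM7Luc4E2 cells, the 15-concentration compound series was applied together with 10.0nM ICI-182,780 and incubated 22hr at 37C/5% CO2. Cell viability was then scored by CellTiter-Fluor.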

The nature of test [18]: qHTS assay to identify small molecule antagonists of the estrogen receptor beta (ER-beta) signaling pathway - cell viability counter screen (AID 1259382). Also: nearly all actives have a fitted effect of over 55% in size. Also: potency is read from the fitted curve at half-maximal effect. The essentials:
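CellTiter-Glo ATP luminescence measured after the LiveBLAzer read in the same wells; ER-beta-UAS-bla HEK293T cells, 16 hr compound treatment with 1nM 17-beta-estradiol agonist at 37C, 5% CO2.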

Test [19] has as its target Estrogen receptor beta (Homo sapiens) (UniProt Q92731). The test can be described thus: qHTS assay to identify small molecule agonists of the estrogen receptor beta (ER-beta) signaling pathway (AID 1259377; active = well fitted activation curve with a large enough effect in the signal ratio in the repeat runs, not every such curve was filed as active; the % refers to the signal ratio; also: potency is read from the fitted curve at half-maximal effect). The essentials:
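In HEK293T cells bearing a UAS-beta-lactamase reporter under ER-beta control, DMSO-delivered compounds were incubated for 16 hr at 37C. Activity was detected as fluorescence 2 hours after LiveBLAzer B/G FRET substrate addition.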

For test [20] the target is unchanged. Briefly: qHTS assay to identify small molecule antagonists of the estrogen receptor beta (ER-beta) signaling pathway (AID 1259378; active = well fitted inhibition curve with a large enough effect in the signal ratio in the repeat runs, not every such curve was filed as active; the % refers to the signal ratio). The essentials: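 ER-beta-UAS-bla HEK293T cells in 2% charcoal-stripped FBS medium treated with compound plus 1nM final 17-beta-estradiol for 16 hr at 37C. Beta-lactamase reporter read by FRET substrate fluorescence after 2 hours at room temperature.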

Sequence of Estrogen receptor (Homo sapiens) (P03372 whole entry, looked up): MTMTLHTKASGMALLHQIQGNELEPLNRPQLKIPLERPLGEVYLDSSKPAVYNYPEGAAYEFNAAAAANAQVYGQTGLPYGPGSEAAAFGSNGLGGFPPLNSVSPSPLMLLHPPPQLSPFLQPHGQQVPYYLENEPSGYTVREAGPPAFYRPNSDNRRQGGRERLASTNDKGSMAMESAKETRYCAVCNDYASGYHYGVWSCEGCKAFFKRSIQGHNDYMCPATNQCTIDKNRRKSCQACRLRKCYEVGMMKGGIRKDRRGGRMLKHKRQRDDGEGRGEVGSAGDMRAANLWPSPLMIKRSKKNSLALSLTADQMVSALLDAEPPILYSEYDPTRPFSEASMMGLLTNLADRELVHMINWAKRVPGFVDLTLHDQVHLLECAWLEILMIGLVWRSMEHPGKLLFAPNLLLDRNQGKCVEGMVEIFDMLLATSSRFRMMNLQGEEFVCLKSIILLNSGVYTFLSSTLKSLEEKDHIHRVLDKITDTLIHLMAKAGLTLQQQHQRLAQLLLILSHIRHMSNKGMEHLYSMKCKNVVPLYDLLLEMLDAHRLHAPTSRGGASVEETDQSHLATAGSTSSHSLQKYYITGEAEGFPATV
Sequence of Estrogen receptor beta (Homo sapiens) (Q92731 whole entry, looked up): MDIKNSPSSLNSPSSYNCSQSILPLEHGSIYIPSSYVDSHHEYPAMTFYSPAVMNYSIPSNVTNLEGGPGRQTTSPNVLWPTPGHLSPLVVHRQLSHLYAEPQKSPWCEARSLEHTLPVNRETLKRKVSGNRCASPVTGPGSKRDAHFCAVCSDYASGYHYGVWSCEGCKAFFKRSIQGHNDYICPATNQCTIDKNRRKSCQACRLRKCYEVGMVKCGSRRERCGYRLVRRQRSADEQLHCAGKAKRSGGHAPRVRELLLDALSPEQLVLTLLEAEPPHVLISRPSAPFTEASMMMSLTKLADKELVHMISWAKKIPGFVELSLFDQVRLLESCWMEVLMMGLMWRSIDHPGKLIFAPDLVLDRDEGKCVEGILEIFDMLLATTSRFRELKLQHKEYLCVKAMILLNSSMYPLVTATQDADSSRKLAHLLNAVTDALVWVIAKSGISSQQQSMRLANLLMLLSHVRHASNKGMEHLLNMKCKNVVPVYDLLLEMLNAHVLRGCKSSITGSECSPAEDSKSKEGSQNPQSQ
Sequence of Androgen receptor (Homo sapiens) (P10275 whole entry, looked up): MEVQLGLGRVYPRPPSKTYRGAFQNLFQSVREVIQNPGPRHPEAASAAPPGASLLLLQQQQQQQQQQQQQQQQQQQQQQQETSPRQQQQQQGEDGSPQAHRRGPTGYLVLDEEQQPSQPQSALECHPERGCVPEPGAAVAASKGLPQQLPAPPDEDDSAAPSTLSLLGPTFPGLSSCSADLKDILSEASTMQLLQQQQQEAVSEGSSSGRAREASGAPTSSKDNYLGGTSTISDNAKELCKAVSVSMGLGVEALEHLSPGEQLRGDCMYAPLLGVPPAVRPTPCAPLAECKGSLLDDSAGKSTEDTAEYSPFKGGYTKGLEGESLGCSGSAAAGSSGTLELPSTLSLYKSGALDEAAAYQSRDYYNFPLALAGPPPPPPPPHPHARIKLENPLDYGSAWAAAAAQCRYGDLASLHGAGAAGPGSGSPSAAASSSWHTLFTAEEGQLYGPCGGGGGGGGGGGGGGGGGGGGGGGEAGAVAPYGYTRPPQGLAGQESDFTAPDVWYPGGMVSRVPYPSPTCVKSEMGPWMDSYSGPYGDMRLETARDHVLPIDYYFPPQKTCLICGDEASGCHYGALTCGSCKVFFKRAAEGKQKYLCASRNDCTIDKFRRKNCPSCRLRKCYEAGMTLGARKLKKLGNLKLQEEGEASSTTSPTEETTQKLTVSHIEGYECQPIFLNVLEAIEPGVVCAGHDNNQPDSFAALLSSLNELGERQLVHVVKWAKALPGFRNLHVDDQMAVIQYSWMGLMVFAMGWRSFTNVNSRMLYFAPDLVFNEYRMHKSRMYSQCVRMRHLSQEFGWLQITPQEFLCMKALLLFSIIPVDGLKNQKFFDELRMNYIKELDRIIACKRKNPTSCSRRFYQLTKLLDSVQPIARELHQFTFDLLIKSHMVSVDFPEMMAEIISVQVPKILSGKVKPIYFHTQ
Sequence of Thyrotropin receptor (Homo sapiens) (P16473 whole entry, looked up): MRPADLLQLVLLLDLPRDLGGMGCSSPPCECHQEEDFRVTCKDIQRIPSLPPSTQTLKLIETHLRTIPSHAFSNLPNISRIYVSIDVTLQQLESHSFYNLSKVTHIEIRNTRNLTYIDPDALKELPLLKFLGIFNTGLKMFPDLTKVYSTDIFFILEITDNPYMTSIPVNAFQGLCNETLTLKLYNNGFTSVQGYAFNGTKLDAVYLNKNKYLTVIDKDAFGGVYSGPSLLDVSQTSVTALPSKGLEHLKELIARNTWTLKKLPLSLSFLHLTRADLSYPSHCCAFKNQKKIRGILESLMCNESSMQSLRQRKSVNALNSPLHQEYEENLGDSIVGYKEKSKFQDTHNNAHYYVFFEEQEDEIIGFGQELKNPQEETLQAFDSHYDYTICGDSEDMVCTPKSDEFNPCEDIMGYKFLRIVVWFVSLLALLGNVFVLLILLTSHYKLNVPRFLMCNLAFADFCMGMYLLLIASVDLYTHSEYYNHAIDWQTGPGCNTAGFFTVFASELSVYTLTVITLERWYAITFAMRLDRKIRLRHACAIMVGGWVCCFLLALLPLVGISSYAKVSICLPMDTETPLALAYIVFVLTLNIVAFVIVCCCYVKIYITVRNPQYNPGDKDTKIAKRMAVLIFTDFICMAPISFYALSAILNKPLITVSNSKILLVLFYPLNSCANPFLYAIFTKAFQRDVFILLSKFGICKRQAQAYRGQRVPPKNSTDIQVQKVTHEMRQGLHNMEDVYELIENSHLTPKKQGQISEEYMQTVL

Turning to `CC(C)=CCOc1ccc(/C=C/C(=O)c2ccc(OCC=C(C)C)cc2OCC(=O)O)cc1`, the Potency entry in test [1], in [2], in test [3], in [4], in test [5] and in [6] was “inactive” each time. Also, the Potency entry in [7], in [8], in [9], in test [10], in test [11] and in test [13] was “inactive” throughout. Also, the Potency result in [14], in test [16] and in test [17] was “inactive” in each case. For the same compound, in test [12], the Potency was 5.96 µM (active). In addition, in test [15], the result was inactive.
In the case of `CCC(C)Nc1ccc(NC(C)CC)cc1` (stereo not drawn), the Potency in test [1] was 24.8 µM (active); in test [2], 1.57 µM (active); in test [3] it was 2.48 µM (active); in test [6], 24.8 µM (active); in [8], 19.7 µM (active); in test [10] it was 3.93 µM (active). For the same compound, the Potency in test [11] is 24.8 µM (active); in test [18], 5.55 µM (active); in test [17], 17.6 µM (active). For the same compound, the Potency result in test [5], in [9], in [13] and in test [14] was “inactive” each time.
On to `Cc1cc(O)c(Cl)c(C)c1Cl`, for which the Potency result in test [1], in [2], in test [3], in [5], in test [6] and in [9] was “inactive” throughout. For the same compound, the Potency entry in [10], in test [19], in test [20], in [11], in test [13] and in [18] was “inactive” throughout. The Potency entry in test [14], in test [16] and in test [17] was “inactive” each time. Further, the Potency in [8] is 24.3 µM (active). Moreover, the result in test [15] was inactive.
Consider `CC(C)C(C)(C)C(C)(C)C(C)(C)S`, for which the Potency result in test [1], in test [2], in test [3], in [4], in test [5] and in [6] was “inactive” throughout. Further, the Potency entry in test [7], in [8], in [9], in test [19], in test [20] and in [11] was “inactive” each time. Further, the Potency entry in test [12], in test [13], in [14] and in test [17] was “inactive” each time. In test [15], the call was inactive.
In the case of `CC[C@H](c1ccc(O)cc1)[C@@H](CC)c1ccc(O)cc1`, the Potency entry in test [1], in [4], in test [5], in test [6], in test [9] and in test [11] was “inactive” throughout. Also, the Potency entry in [13] and in test [17] was “inactive” in each case. For the same compound, the Potency in [2] was 15.4 µM (active) and 26.6 µM (active); in [3], 48.6 µM (active); in test [7] it was 54.5 µM (active) and inactive; in test [8] it was 48.6 µM (active) and inactive; in test [10], 7.7 µM (active); in [19] it was 0.0011 µM (active). The Potency was 48.6 µM (active) and inactive in [12]; 4.3 nM (active) and 8.4 nM (active) in [14].
`NNC(=O)c1cccc(C(=O)NN)c1`: the Potency result in test [1], in test [2], in [3], in [5], in test [6] and in [7] was “inactive” in each case. Besides, the Potency entry in test [8], in test [10], in [11], in [13], in test [18] and in test [14] was “inactive” throughout. Moreover, the Potency result in test [17] is “inactive”.
